Data from PubChem BioAssay (EPA / NIEHS).
Records with an inconclusive call do not appear. Calls of active or inactive are those of the source. How the source made its calls, unless noted: active means hit-call score of the fitted dose curve at least 0.9, where 1 is the maximum; inactive means score below 0.9.

Columns and labels:
[1] = target: human RAR-related Orphan Receptor gamma (RORg), RORC (gene 6097) (UniProt P51449); test: ATG_RORg_TRANS: Attagene TRANS-FACTORIAL HepG2 Assay for human RAR-related Orphan Receptor gamma (RORg) (AID 2283011; active means hit-call score of the fitted dose curve at least 0.9, where 1 is the maximum)
How it was run: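 First, HepG2 liver cells were transfected with GAL4-UAS-driven reporter constructs and the RORg-Gal4 fusion. Next, they were treated with chemical for 24 h. Finally, reporter mRNA was quantified by RT-PCR and capillary electrophoresis, with upward activity fitted against DMSO.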

[2] = target: Retinoic acid receptor RXR-alpha (Homo sapiens) (UniProt P19793); test: ATG_RXRa_TRANS: Attagene TRANS-FACTORIAL HepG2 Assay for human Retinoid X Receptor alpha (RXRa) (AID 2283012; active means hit-call score of the fitted dose curve at least 0.9, where 1 is the maximum)
How it was run: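 Measures exogenous chimeric NR-GAL4 activity in transfected HepG2 liver cells after 24 h of dosing. Induced reporter mRNA was detected by RT-PCR with capillary electrophoresis, and gain of signal was analysed against DMSO.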

[3] = target: human Thyroid Receptor alpha (THRa1), THRA (gene 7067) (UniProt P10827); test: ATG_THRa1_TRANS: Attagene TRANS-FACTORIAL HepG2 Assay for human Thyroid Receptor alpha (THRa1) (AID 2283014; active means hit-call score of the fitted dose curve at least 0.9, where 1 is the maximum)
How it was run: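 Reporter transcript induction, read by capillary electrophoresis of 6-FAM-labelled RT-PCR products, reflects activity of a transfected THRa1-Gal4 fusion in HepG2 liver cells. Cells were dosed for 24 h; activity was fitted in the positive direction against DMSO.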

[4] = read-out: E-selectin (Homo sapiens) (UniProt P16581); test: BSK_3C_Eselectin: BioMAP Diversity Plus: 3C Assay for Eselectin Biomarker Activity (AID 2283015); settings: primary human endothelial cells (HUVEC); actives raise or lower the signal;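 on outcome: cell surface E-selectin protein quantified by ELISA 24 h after dosing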
How it was run: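 ELISA read-out of E-selectin on endothelial monolayers after 24 h chemical treatment. Human umbilical vein primary cells served as the system, with DMSO defining baseline activity for bidirectional fitting.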

[5] = read-out: Interleukin-1 alpha (IL1a), IL1A (gene 3552); test: BSK_BE3C_IL1a: BioMAP Diversity Plus: BE3C Assay for Interleukin-1 alpha (IL1a) Biomarker Activity (AID 2283016); settings: primary human bronchial epithelial cells; actives raise or lower the signal
How it was run: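 Signal from IL-1a ELISA, taken 24 h after chemical dosing of human bronchial epithelial cells, is compared with DMSO as baseline using bidirectional curve fitting.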

[6] = read-out: Monocyte Chemoattractant Protein-1 (MCP1), CCL2 (gene 6347); test: BSK_3C_MCP1: BioMAP Diversity Plus: 3C Assay for Monocyte Chemoattractant Protein-1 (MCP1) Biomarker Activity (AID 2283017); settings: primary human endothelial cells (HUVEC); actives raise or lower the signal
How it was run: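 ELISA read-out of MCP-1 from human umbilical vein endothelial cell cultures harvested 24 h post-dosing. Gain or loss of signal was fitted relative to DMSO.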

[7] = read-out: Monocyte Chemoattractant Protein-1 (MCP1), CCL2 (gene 6347); test: BSK_4H_MCP1: BioMAP Diversity Plus: 4H Assay for Monocyte Chemoattractant Protein-1 (MCP1) Biomarker Activity (AID 2283018); settings: primary human endothelial cells (HUVEC); actives raise or lower the signal
How it was run: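 Endothelial cells from umbilical vein were treated with test chemical, then after 24 h MCP-1 levels were quantified by ELISA; endpoint values came from bidirectional fitting with DMSO as baseline of activity.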

[8] = read-out: Human Leukocyte Antigen - DR isotype (HLADR), HLA-DRA (gene 3122); test: BSK_3C_HLADR: BioMAP Diversity Plus: 3C Assay for Human Leukocyte Antigen - DR isotype (HLADR) Biomarker Activity (AID 2283019); settings: primary human endothelial cells (HUVEC); actives raise or lower the signal;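 on outcome: ELISA of cell-surface HLA-DR on HUVEC 24 h after dosing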
How it was run: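 ELISA readout of surface HLA-DR on human umbilical vein endothelium, taken 24 h after chemical treatment. Gain- and loss-of-signal were both fitted relative to DMSO.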

[9] = read-out: Interleukin-8 (IL8), CXCL8 (gene 3576); test: BSK_3C_IL8: BioMAP Diversity Plus: 3C Assay for Interleukin-8 (IL8) Biomarker Activity (AID 2283020); settings: primary human endothelial cells (HUVEC); actives raise or lower the signal
How it was run: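 Endothelial primary cells of human umbilical vein origin are dosed with chemical; after 24 h the IL-8 biomarker is measured by ELISA, and concentration–response is fitted in both directions versus DMSO.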

[10] = target: human Retinoid X Receptor beta (RXRb), RXRB (gene 6257) (UniProt P28702); test: ATG_RXRb_TRANS: Attagene TRANS-FACTORIAL HepG2 Assay for human Retinoid X Receptor beta (RXRb) (AID 2283013; active means hit-call score of the fitted dose curve at least 0.9, where 1 is the maximum)
How it was run: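 Chimeric receptor-Gal4 activity was assessed in transiently transfected human HepG2 cells after 24 h exposure. Transcripts from GAL4-UAS reporters were quantified by fluorescent RT-PCR and capillary electrophoresis, with DMSO as negative control and baseline.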

Sequence of human Retinoid X Receptor beta (RXRb), RXRB (gene 6257) (P28702 whole entry, looked up, the tested form may be a part): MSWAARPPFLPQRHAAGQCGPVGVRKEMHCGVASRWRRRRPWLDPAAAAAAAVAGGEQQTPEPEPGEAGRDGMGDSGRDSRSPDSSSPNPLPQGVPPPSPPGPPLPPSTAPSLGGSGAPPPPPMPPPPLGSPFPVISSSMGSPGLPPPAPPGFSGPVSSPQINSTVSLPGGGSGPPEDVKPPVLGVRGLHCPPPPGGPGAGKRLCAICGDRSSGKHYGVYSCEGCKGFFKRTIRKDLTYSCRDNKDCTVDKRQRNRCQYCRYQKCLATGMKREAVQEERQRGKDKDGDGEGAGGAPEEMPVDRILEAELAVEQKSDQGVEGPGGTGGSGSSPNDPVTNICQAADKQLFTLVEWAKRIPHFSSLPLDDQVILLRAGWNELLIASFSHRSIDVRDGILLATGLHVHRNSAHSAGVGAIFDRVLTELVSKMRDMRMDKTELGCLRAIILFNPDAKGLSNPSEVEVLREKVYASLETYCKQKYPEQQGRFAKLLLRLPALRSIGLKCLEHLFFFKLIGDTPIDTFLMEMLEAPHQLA
Sequence of human Thyroid Receptor alpha (THRa1), THRA (gene 7067) (P10827 whole entry, looked up, the tested form may be a part): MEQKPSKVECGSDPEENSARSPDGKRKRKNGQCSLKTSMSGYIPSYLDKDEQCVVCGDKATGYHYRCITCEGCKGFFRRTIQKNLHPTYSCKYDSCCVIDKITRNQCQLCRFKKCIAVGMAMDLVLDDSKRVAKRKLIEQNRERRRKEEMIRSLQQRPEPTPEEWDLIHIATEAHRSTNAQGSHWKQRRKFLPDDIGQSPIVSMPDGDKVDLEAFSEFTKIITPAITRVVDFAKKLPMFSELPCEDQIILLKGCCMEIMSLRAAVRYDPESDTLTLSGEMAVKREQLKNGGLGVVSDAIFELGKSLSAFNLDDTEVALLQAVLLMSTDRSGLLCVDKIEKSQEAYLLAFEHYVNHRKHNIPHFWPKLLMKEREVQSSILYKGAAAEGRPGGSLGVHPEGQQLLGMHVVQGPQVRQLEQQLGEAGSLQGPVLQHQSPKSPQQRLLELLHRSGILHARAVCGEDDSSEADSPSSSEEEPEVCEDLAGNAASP
Sequence of Retinoic acid receptor RXR-alpha (Homo sapiens) (P19793 whole entry, looked up, the tested form may be a part): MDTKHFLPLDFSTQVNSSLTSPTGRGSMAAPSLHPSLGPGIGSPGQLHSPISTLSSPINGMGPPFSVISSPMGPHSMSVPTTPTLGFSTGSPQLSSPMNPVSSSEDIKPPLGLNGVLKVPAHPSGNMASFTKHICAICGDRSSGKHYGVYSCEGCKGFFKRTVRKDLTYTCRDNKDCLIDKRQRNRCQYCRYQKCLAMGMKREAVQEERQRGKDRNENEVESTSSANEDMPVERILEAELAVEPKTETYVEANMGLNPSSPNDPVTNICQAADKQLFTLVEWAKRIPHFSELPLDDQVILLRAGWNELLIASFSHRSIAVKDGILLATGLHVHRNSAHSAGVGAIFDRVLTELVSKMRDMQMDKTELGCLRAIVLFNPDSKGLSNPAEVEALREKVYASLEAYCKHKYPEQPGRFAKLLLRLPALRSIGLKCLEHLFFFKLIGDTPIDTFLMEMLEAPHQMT
Sequence of human RAR-related Orphan Receptor gamma (RORg), RORC (gene 6097) (P51449 whole entry, looked up, the tested form may be a part): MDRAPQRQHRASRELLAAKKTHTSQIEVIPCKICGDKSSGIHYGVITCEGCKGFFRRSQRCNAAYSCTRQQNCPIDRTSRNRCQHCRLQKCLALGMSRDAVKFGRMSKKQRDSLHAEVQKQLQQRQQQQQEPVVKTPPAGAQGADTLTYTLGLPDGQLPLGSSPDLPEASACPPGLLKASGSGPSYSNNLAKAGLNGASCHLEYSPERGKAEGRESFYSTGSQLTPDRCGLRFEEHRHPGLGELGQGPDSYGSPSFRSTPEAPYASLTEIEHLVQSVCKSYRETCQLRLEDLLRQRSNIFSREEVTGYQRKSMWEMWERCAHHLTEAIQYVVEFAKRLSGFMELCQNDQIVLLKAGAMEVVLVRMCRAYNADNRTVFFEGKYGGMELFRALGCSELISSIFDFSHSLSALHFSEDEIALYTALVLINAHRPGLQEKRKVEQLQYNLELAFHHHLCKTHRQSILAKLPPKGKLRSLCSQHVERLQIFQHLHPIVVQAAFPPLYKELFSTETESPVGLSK
Sequence of E-selectin (Homo sapiens) (P16581 whole entry, looked up): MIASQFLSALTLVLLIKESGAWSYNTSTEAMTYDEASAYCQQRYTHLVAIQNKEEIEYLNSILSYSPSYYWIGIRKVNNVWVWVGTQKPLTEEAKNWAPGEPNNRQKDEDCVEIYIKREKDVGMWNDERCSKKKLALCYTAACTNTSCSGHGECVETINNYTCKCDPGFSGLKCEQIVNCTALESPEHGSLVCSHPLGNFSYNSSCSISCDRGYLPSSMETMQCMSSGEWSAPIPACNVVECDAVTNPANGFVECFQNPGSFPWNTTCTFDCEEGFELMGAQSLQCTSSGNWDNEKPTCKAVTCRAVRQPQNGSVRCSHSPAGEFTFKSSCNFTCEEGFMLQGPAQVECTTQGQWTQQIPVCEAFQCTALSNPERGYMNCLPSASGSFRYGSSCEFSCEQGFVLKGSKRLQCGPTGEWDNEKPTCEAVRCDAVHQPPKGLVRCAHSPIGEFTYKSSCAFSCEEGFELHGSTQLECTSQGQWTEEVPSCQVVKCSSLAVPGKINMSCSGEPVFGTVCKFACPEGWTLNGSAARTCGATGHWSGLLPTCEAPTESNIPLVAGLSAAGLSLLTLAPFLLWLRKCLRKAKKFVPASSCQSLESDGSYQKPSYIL

Row | SMILES | outcome [1] | outcome [2] | outcome [3] | outcome [4] | outcome [5] | outcome [6] | outcome [7] | AC50 [8] | outcome [9] | outcome [8] | AC50 [7] | outcome [10] | AC50 [4] | AC50 [6] | AC50 [9] | AC50 [10]
1 | CCCN(CC)CC1COC2(CCC(C(C)(C)C)CC2)O1 (configuration not stated) | inactive | inactive | inactive | inactive | inactive | inactive | inactive | 6.16 µM (active) | inactive | – | – | – | – | – | – | –
2 | O=c1n(Cl)c(=O)n(Cl)c(=O)n1Cl | inactive | inactive | – | inactive | – | inactive | inactive | 3.97 µM (active) | inactive | – | – | – | – | – | – | –
3 | COc1cc(OC)nc(NC(=O)NS(=O)(=O)c2ncccc2OCC(F)(F)F)n1 | inactive | inactive | – | inactive | – | inactive | inactive | – | inactive | inactive | – | – | – | – | – | –
4 | CC1(C)C(C=C(Cl)Cl)C1C(=O)OC(C#N)c1cccc(Oc2ccccc2)c1 (configuration not stated) | inactive | inactive | – | inactive | – | inactive | – | – | inactive | inactive | 9.17 µM (active) | – | – | – | – | –
5 | O=P(O)(O)CCCl | inactive | inactive | – | inactive | inactive | inactive | inactive | – | inactive | inactive | – | – | – | – | – | –
6 | CCCCC(O)(Cn1cncn1)c1ccc(Cl)cc1Cl (configuration not stated) | inactive | inactive | – | inactive | – | inactive | inactive | 20 µM (active) | inactive | – | – | – | – | – | – | –
7 | Cc1c(COC(=O)[C@@H]2[C@H](/C=C(\Cl)C(F)(F)F)C2(C)C)cccc1-c1ccccc1 | inactive | inactive | inactive | inactive | inactive | inactive | inactive | 5.44 µM (active) | inactive | – | – | – | – | – | – | –
8 | CC(C)Oc1cccc(NC(=O)c2ccccc2C(F)(F)F)c1 | inactive | inactive | inactive | inactive | inactive | inactive | inactive | – | inactive | inactive | – | inactive | – | – | – | –
9 | CNC(=O)N(C)c1nnc(C(C)(C)C)s1 | inactive | inactive | – | inactive | – | inactive | inactive | – | inactive | inactive | – | – | – | – | – | –
10 | CCNC(=O)NC(=O)C(C#N)=NOC | inactive | inactive | inactive | inactive | inactive | inactive | inactive | – | inactive | inactive | – | – | – | – | – | –
11 | CC1(C)CON(Cc2ccccc2Cl)C1=O | inactive | inactive | inactive | inactive | inactive | inactive | inactive | – | inactive | inactive | – | – | – | – | – | –
12 | CNC(=O)Oc1cccc2ccccc12 | inactive | inactive | inactive | inactive | – | inactive | inactive | – | inactive | inactive | – | – | – | – | – | –
13 | CC(C)N1C(=O)N(c2ccccc2)CSC1=NC(C)(C)C | inactive | inactive | inactive | – | inactive | – | – | 31.8 µM (active) | – | – | 30.4 µM (active) | – | 16 µM (active) | 31.3 µM (active) | 25.4 µM (active) | –
14 | CCC(C)n1c(=O)[nH]c(C)c(Br)c1=O (configuration not stated) | inactive | inactive | inactive | inactive | – | inactive | inactive | – | inactive | inactive | – | inactive | – | – | – | –
15 | CCN(CC)C(=O)C(C)Oc1cccc2ccccc12 (configuration not stated) | inactive | inactive | – | inactive | – | inactive | inactive | – | inactive | inactive | – | inactive | – | – | – | –
16 | CSC(=O)c1c(C(F)F)nc(C(F)(F)F)c(C(=O)SC)c1CC(C)C | inactive | inactive | – | inactive | – | – | – | 31.1 µM (active) | – | – | 20 µM (active) | – | – | 31.2 µM (active) | 32.4 µM (active) | –
17 | O=C(Nc1ccccc1-c1ccc(Cl)cc1)c1cccnc1Cl | inactive | inactive | inactive | inactive | inactive | inactive | inactive | – | inactive | inactive | – | inactive | – | – | – | –

Row | SMILES | outcome [1] | outcome [2] | outcome [3] | outcome [4] | outcome [5] | outcome [6] | outcome [7] | AC50 [8] | outcome [9] | outcome [8] | AC50 [7] | outcome [10] | AC50 [4] | AC50 [6] | AC50 [9] | AC50 [10]
18 | CCSC(=O)N1CCCCCC1 | inactive | inactive | – | inactive | – | inactive | inactive | – | inactive | inactive | – | – | – | – | – | –
19 | Cc1cnc(C2=NC(C)(C(C)C)C(=O)N2)c(C(=O)O)c1 (configuration not stated) | inactive | inactive | inactive | inactive | inactive | inactive | inactive | – | inactive | inactive | – | – | – | – | – | –
20 | Nc1c(Cl)c(Cl)nc(C(=O)O)c1Cl | inactive | inactive | inactive | inactive | – | inactive | inactive | – | inactive | inactive | – | – | – | – | – | –
21 | CN=C=S | inactive | – | inactive | – | inactive | inactive | inactive | 8.86 µM (active) | inactive | – | – | – | 11.7 µM (active) | – | – | –
22 | CCOc1nc(F)cc2nc(S(=O)(=O)Nc3c(Cl)cccc3Cl)nn12 | inactive | inactive | inactive | inactive | – | – | inactive | – | inactive | inactive | – | – | – | 33.2 µM (active) | – | –
23 | CS(=O)(=O)c1cc(C(F)(F)F)ccc1C(=O)c1cnoc1C1CC1 | inactive | inactive | – | inactive | – | inactive | inactive | – | inactive | inactive | – | inactive | – | – | – | –
24 | CCN(CC)c1nc(C)cc(OP(=S)(OC)OC)n1 | inactive | – | inactive | inactive | – | inactive | inactive | – | inactive | inactive | – | – | – | – | – | 33.7 µM (active)
25 | COP(=O)(OC)O/C(C)=C/C(=O)N(C)C | inactive | – | inactive | inactive | inactive | inactive | inactive | – | inactive | inactive | – | – | – | – | – | –
26 | CCOc1nc(C(Cl)(Cl)Cl)ns1 | inactive | inactive | inactive | inactive | – | inactive | inactive | 13.8 µM (active) | inactive | – | – | – | – | – | – | –
27 | N#Cc1c[nH]cc1-c1cccc2c1OC(F)(F)O2 | inactive | inactive | inactive | inactive | inactive | – | inactive | 20 µM (active) | – | – | – | – | – | 20 µM (active) | 8.82 µM (active) | –
28 | CCOP(=O)(OCC)Oc1nc(Cl)c(Cl)cc1Cl | inactive | inactive | – | inactive | – | inactive | inactive | 24.6 µM (active) | – | – | – | inactive | – | – | 20 µM (active) | –
29 | CC(C)C1(C)N=C(c2ncccc2C(=O)O)NC1=O (configuration not stated) | inactive | inactive | – | inactive | inactive | inactive | inactive | – | inactive | inactive | – | – | – | – | – | –
30 | C=C(C)CN(CC)c1c([N+](=O)[O-])cc(C(F)(F)F)cc1[N+](=O)[O-] | inactive | inactive | – | inactive | inactive | inactive | inactive | – | inactive | inactive | – | inactive | – | – | – | –
31 | Clc1cccc(C(Cl)(Cl)Cl)n1 | inactive | inactive | inactive | inactive | – | inactive | inactive | – | inactive | inactive | – | – | – | – | – | –
32 | COC(=O)N(C(=O)N1CO[C@@]2(C(=O)OC)Cc3cc(Cl)ccc3C2=N1)c1ccc(OC(F)(F)F)cc1 | inactive | inactive | inactive | inactive | inactive | inactive | – | – | inactive | inactive | 6.07 µM (active) | inactive | – | – | – | –
33 | CS(=O)(=O)c1ccc(C(=O)C2C(=O)CCCC2=O)c([N+](=O)[O-])c1 | inactive | inactive | inactive | inactive | – | inactive | inactive | – | inactive | inactive | – | – | – | – | – | –
